# Laboratory results as given in PubChem BioAssay.
# Activity calls are given as the source filed them.
# Assays:
# [1] = system: PRMT1 (protein arginine N-methyltransferase 1); assay: PRMT1 binders on small-molecule microarrays, primary screen, biochemical, small-molecule microarray, 635 nm fluorescence (AID 1088); conditions: small-molecule microarray binding, higher = more signal;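 also: binding of Prmt1 protein to compounds spotted on small-molecule microarray slides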
# [2] = yeast growth modulation, basal conditions, primary screen, YJM789 clinical isolate, OD600, 24 h (AID 1089);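 also: growth of clinical yeast isolate S. cerevisiae YJM 789 seeded 1000 cells per well; test concentration not given here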; conditions: S. cerevisiae YJM789 growth, higher = more signal, called active from +8 up or from −8 down
# [3] = fission yeast growth modulation, primary screen, strain 972, OD600, 24 h, no modulator (AID 1090);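 also: basal condition with compound alone and no growth modifier present; test concentration not given here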; conditions: S. pombe 972 growth, higher = more signal, called active from +8 up or from −8 down
# [4] = S. cerevisiae growth modulation with rapamycin, primary screen, strain BY4716, OD600, 96 h (AID 1091); conditions: higher = more signal, called active from +8 up or from −8 down; also: test concentration not given here
# [5] = molecular target: Torsin-1A-interacting protein 2 (Homo sapiens) (UniProt Q8NFQ8); assay: LULL1 binders on small-molecule microarray, primary screen, cell lysate, human LULL1 lysate, 635/667 nm fluorescence (AID 1092); conditions: hLULL1 lysate binding, 635 nm fluorescence, higher = more signal;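 also: probe is lysate of COS7 cells overexpressing human LULL1; score merges per-feature 667 nm fluorescence with signal-to-noise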
# Sequence of Torsin-1A-interacting protein 2 (Homo sapiens) (Q8NFQ8 whole entry, looked up): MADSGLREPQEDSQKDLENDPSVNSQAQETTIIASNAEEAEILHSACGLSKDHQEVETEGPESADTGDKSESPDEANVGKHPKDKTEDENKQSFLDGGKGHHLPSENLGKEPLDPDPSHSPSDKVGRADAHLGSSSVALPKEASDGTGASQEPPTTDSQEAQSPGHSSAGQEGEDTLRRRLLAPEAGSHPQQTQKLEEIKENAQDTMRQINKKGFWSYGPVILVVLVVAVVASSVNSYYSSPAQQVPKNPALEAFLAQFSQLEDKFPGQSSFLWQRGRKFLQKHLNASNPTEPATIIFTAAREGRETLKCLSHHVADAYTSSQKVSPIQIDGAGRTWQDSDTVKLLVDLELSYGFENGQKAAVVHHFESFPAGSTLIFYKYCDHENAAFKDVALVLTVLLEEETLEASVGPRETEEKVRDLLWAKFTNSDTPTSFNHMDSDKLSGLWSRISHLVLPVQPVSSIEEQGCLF
# [6] = E. coli growth modulation, two-sided OD650, primary screen, E. coli filamentation project, strain DRC41, 24 h (AID 1093); conditions: OD650, 24 h, higher = more signal, called active from +8 up or from −8 down;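 also: MC1000 strain lacking acrAB efflux and sulA so SOS filamentation is blocked; test concentration not given here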
# [7] = small-molecule microarray binders of probe aLefty2, primary screen, biochemical, biotinylated probe, 635/667 nm fluorescence (AID 1094); conditions: higher = more signal;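 also: score merges spot fluorescence near 667 nm with spot signal-to-noise ratio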
# [8] = system: Noggin (protein binding on small-molecule microarray); assay: Noggin binders on small-molecule microarray, primary screen, biochemical, 635/667 nm fluorescence (AID 1095); conditions: 635 nm fluorescence, higher = more signal;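 also: score merges 667 nm feature fluorescence with signal to noise over triplicate slides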
# [9] = molecular target: Neurogenic locus notch homolog protein 3 (Homo sapiens) (UniProt Q9UM47); assay: NOTCH3 binders on small-molecule microarray, primary screen, biochemical, 635/667 nm fluorescence (AID 1096); conditions: NOTCH3 binding, 635 nm fluorescence, higher = more signal
# Sequence of Neurogenic locus notch homolog protein 3 (Homo sapiens) (Q9UM47 whole entry, looked up): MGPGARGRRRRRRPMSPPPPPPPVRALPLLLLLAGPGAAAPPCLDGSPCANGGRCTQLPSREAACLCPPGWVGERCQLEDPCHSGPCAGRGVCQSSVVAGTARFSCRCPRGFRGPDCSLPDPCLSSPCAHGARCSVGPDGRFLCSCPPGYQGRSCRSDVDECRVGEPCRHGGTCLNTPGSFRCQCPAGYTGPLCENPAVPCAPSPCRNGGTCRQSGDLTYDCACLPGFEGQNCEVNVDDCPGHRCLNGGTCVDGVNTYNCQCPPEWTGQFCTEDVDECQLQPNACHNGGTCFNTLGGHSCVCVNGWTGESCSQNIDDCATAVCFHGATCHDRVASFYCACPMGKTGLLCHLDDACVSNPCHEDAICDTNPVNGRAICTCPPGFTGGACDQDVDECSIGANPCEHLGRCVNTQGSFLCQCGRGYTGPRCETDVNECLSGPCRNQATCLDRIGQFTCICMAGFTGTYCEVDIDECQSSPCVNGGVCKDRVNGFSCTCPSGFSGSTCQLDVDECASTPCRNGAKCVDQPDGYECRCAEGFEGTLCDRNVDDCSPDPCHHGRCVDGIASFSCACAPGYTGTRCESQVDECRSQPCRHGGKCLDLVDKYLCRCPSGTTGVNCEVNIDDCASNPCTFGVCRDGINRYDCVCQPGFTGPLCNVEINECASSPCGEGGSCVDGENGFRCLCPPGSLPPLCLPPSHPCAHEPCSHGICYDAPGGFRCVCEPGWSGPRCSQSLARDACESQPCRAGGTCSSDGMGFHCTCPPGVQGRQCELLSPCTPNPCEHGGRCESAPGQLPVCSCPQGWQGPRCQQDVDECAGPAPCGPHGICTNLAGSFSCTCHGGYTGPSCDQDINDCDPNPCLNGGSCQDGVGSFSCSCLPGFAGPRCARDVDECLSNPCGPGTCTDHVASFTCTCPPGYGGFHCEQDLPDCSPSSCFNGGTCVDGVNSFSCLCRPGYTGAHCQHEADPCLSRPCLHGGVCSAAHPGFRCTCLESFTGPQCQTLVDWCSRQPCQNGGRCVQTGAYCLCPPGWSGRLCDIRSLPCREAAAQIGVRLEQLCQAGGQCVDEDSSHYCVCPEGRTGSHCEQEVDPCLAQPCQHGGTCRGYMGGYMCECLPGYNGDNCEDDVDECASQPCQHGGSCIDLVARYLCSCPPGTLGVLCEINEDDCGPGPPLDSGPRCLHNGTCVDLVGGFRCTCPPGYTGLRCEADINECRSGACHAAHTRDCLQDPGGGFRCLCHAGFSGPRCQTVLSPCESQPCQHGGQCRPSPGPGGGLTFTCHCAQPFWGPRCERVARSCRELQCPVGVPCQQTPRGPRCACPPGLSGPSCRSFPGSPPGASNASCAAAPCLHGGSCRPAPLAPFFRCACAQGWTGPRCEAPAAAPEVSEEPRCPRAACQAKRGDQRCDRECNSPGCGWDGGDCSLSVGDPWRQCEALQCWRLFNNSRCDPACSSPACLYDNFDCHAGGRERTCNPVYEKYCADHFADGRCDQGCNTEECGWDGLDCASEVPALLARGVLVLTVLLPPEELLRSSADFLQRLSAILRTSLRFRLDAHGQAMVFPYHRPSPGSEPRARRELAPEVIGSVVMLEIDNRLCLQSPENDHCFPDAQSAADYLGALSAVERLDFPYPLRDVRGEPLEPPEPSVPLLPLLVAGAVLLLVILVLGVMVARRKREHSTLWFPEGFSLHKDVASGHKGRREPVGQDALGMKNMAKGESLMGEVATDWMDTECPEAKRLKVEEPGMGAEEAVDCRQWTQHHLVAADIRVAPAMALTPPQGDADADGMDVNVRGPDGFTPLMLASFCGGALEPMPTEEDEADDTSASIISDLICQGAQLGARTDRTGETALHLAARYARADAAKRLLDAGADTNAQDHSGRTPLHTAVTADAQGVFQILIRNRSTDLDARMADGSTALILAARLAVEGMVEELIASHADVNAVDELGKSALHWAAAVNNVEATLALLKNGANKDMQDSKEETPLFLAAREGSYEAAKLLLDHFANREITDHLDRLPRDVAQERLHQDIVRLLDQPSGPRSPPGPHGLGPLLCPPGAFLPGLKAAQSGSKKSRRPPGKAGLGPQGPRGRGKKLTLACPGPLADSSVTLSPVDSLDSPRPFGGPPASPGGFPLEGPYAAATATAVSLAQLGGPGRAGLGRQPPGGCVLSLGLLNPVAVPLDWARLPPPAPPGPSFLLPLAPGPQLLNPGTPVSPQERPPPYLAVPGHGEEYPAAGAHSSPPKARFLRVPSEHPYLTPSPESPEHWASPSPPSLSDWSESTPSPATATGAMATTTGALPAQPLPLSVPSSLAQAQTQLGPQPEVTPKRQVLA
# [10] = small-molecule microarray binders of probe aEGFR, primary screen, biochemical, biotinylated probe, 635/667 nm fluorescence (AID 1097); conditions: higher = more signal;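 also: probe is a biotinylated anti-EGFR antibody binding compounds printed on slides; score combines fluorescence near 667 nm and signal to noise of each spot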
# [11] = system: Plasmodium falciparum Sir2 (PF13_0152, Sir2A); assay: pfSir2 binders on small-molecule microarrays, primary screen, biochemical, small-molecule microarray, 635 nm fluorescence (AID 1098); conditions: small-molecule microarray binding, fluorescence 635 nm; higher = more signal;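 also: score merges spot fluorescence intensity with its signal-to-noise ratio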
# [12] = small-molecule microarray binders of probe aDKK1, primary screen, biochemical, biotinylated probe, 635/667 nm fluorescence (AID 1099); conditions: higher = more signal;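 also: score merges 667nm spot fluorescence with signal to noise across triplicate slides; reference of the scale not given here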
# [13] = small-molecule microarray binders of probe aCHRDL2, primary screen, biochemical, biotinylated probe, 635/667 nm fluorescence (AID 1100); conditions: higher = more signal
# [14] = splicing luciferase reporter signal modulators, primary screen, spliceosome inhibition project, cell-based, HEK293, splice +/- reporter (AID 1101); conditions: luminescence, 24 h, higher = more signal, called active from +8 up or from −8 down;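 also: HEK293 cells carrying a splicing-competent luciferase reporter gene; test concentration not given here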
# [15] = molecular target: Fibroblast growth factor 10 (Homo sapiens) (UniProt O15520); assay: FGF10 binders on small-molecule microarrays, primary screen, biochemical, small-molecule microarray, 635 nm fluorescence (AID 1102); conditions: FGF10 binding, fluorescence 635 nm, higher = more signal
# Sequence of Fibroblast growth factor 10 (Homo sapiens) (O15520 whole entry, looked up): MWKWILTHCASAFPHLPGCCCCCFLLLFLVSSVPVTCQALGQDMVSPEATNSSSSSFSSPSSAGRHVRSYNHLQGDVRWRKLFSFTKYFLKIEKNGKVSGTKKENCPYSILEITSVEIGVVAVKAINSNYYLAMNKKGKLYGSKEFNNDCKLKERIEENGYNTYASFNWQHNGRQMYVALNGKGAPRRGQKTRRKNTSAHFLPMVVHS
# [16] = system: glycogen synthase kinase-3 (GSK3A per assay name; protocol says GSK3B); assay: GSK3 binders on small-molecule microarrays, primary screen, biochemical, small-molecule microarray, 635 nm fluorescence, GSK3A (AID 1103); conditions: small-molecule microarray binding, fluorescence 635 nm; higher = more signal; also: the record names both GSK3A and GSK3B
# [17] = molecular target: Epidermal growth factor receptor (Homo sapiens) (UniProt P00533); assay: EGFR binders on small-molecule microarrays, primary screen, biochemical, small-molecule microarray, 635 nm fluorescence (AID 1104); conditions: EGFR binding, higher = more signal;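 also: score merges 667 nm emission intensity with spot signal to noise over triplicate slides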
# Sequence of Epidermal growth factor receptor (Homo sapiens) (P00533 whole entry, looked up): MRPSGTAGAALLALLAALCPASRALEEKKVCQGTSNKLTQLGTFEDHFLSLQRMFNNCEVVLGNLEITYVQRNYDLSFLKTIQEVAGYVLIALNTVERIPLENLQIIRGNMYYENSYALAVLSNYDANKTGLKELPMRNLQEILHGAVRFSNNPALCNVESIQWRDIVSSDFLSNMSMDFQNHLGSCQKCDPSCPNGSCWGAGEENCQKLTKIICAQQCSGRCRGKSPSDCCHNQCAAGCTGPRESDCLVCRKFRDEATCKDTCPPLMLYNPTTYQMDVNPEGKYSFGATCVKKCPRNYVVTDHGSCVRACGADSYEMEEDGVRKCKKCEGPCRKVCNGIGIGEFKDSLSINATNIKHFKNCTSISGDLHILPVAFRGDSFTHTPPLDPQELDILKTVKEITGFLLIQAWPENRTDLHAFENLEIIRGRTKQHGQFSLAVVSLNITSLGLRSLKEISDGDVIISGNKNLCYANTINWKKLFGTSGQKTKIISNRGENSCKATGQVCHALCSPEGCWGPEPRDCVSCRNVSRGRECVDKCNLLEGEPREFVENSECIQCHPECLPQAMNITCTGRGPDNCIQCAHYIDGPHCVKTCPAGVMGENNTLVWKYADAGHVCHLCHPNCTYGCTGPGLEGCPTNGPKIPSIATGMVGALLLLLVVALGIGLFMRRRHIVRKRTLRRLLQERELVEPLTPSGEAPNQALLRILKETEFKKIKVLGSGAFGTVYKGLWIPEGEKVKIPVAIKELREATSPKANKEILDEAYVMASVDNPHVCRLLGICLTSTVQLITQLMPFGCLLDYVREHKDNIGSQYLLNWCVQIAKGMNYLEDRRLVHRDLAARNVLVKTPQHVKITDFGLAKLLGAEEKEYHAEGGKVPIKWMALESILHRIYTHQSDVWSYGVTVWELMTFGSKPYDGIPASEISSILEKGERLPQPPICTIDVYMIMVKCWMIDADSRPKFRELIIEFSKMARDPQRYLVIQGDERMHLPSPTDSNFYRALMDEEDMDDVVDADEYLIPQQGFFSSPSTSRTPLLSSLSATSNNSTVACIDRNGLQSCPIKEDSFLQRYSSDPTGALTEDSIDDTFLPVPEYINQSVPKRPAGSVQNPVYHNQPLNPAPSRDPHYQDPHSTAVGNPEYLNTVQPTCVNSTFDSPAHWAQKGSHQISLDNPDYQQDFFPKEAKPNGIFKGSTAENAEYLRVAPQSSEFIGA
# [18] = molecular target: Follistatin-related protein 3 (Homo sapiens) (UniProt O95633); assay: FSTL3 binders on small-molecule microarrays, primary screen, biochemical, small-molecule microarray, 635 nm fluorescence (AID 1105); conditions: FSTL3 binding, higher = more signal;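 also: score merges emission near 667 nm and signal to noise per printed spot across three slides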
# Sequence of Follistatin-related protein 3 (Homo sapiens) (O95633 whole entry, looked up): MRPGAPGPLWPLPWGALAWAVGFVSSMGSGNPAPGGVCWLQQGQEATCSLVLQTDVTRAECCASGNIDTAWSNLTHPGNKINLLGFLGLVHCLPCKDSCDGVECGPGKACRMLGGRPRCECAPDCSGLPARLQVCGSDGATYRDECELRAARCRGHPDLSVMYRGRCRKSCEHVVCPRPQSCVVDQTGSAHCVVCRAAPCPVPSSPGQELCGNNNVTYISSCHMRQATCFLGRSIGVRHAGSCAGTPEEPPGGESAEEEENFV
# [19] = molecular target: Dickkopf-related protein 1 (Homo sapiens) (UniProt O94907); assay: DKK1 binders on small-molecule microarrays, primary screen, biochemical, small-molecule microarray, 635 nm fluorescence scan (AID 1106); conditions: DKK1 binding, higher = more signal;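 also: score merges emission near 667 nm with signal to noise over three replicate slides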
# Sequence of Dickkopf-related protein 1 (Homo sapiens) (O94907 whole entry, looked up): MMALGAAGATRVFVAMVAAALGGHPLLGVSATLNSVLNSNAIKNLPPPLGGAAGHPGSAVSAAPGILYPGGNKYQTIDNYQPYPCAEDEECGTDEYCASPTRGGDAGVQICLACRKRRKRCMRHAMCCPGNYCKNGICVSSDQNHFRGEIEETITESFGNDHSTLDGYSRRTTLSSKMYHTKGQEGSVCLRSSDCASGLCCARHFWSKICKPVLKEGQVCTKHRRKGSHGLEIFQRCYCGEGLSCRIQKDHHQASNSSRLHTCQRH
# [20] = system: Inhibin beta A chain (activin A); assay: INHBA (activin A) binders on microarrays, primary screen, biochemical, small-molecule microarray, 635 nm fluorescence scan (AID 1107); conditions: small-molecule microarray binding, higher = more signal;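 also: mouse activin A protein probed at 4.33 µg/mL on printed slides; score merges bound-protein fluorescence near 667 nm with spot signal-to-noise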
compound,measurement,setting,value
C=CCC(OC(C)=O)[C@@H]1[C@@H](N(Cc2ccc(-c3cccc(C(F)(F)F)c3)o2)C(=O)Cc2ccc(OC)cc2)c2cc(OCCCO)ccc2N1C(=O)c1ccc(-c2ccccc2)cc1 (stereo not given in full),composite z-score,[1],0.62
same,z-score,[2],0.282 (inactive)
same,z-score,[3],0.297 (inactive)
same,z-score,[4],0.322 (inactive)
same,composite z-score,[5],0.442
same,z-score,[6],-0.936 (inactive)
same,composite z-score,[7],-0.0436
same,composite z-score,[8],-0.478
same,composite z-score,[9],-0.449
same,composite z-score,[10],-0.146
same,composite z-score,[11],-0.318
same,composite z-score,[12],-0.0755
same,composite z-score,[13],0.541
same,z-score,[14],-1.13 (inactive)
same,composite z-score,[15],-0.165
same,composite z-score,[16],-0.522
same,composite z-score,[17],-0.577
same,composite z-score,[18],-0.119
same,composite z-score,[19],-0.434
same,composite z-score,[20],1.39
N#Cc1ccc(NN2C(C(O)c3ccc(Br)cc3)C=CC3C(=O)N(c4ccccc4)C(=O)C32)cc1 (stereo not given),composite z-score,[1],0.751
same,z-score,[2],-1.16 (inactive)
same,z-score,[3],-0.605 (inactive)
same,z-score,[4],0.297 (inactive)
same,composite z-score,[5],2.99
same,z-score,[6],-1 (inactive)
same,composite z-score,[7],0.145
same,composite z-score,[8],-0.146
same,composite z-score,[9],1.01
same,composite z-score,[10],0.233
same,composite z-score,[11],1.17
same,composite z-score,[12],0.96
same,composite z-score,[13],0.905
same,z-score,[14],-0.699 (inactive)
same,composite z-score,[15],0.65
same,composite z-score,[16],0.648
same,composite z-score,[17],0.297
same,composite z-score,[18],0.743
same,composite z-score,[19],0.316
same,composite z-score,[20],-0.374
CC(C)c1ccc(NN2C(C(O)c3ccc(F)cc3)C=CC3C(=O)N(c4ccccc4)C(=O)C32)cc1 (stereo not given),composite z-score,[1],1.47
same,z-score,[2],1.22 (inactive)
same,z-score,[3],0.842 (inactive)
same,z-score,[4],0.159 (inactive)
same,composite z-score,[5],3.57
same,z-score,[6],-1.01 (inactive)
same,composite z-score,[7],-0.0865
same,composite z-score,[8],-0.101
same,composite z-score,[9],1.03
same,composite z-score,[10],0.0182
same,composite z-score,[11],1.28
same,composite z-score,[12],0.47
same,composite z-score,[13],0.775
same,z-score,[14],-0.548 (inactive)
same,composite z-score,[15],1.07
same,composite z-score,[16],0.275
same,composite z-score,[17],0.3
same,composite z-score,[18],1.37
same,composite z-score,[19],-0.0647
same,composite z-score,[20],0.869
Cc1ccc(S[C@]2(C(=O)NCCN3CCOCC3)CC(=O)N(Cc3ccccc3Cl)[C@@H]2c2ccc(CO)cc2I)cc1,composite z-score,[1],0.443
same,z-score,[2],-0.841 (inactive)
same,z-score,[3],-3.57 (inactive)
same,z-score,[4],0.665 (inactive)
same,composite z-score,[5],2.77
same,z-score,[6],-0.373 (inactive)
same,composite z-score,[7],0.508
same,composite z-score,[8],-0.064
same,composite z-score,[9],-0.364
same,composite z-score,[10],-0.455
same,composite z-score,[11],1.65
same,composite z-score,[12],-0.831
same,composite z-score,[13],-0.0429
same,z-score,[14],-0.849 (inactive)
same,composite z-score,[15],0.133
same,composite z-score,[16],-0.207
same,composite z-score,[17],-1.29
same,composite z-score,[18],-0.355
same,composite z-score,[19],-1.82
same,composite z-score,[20],1.07
CCCCC=C[C@@H](NC(=O)OCc1ccccc1Cl)c1ccccc1,composite z-score,[1],1.48
same,z-score,[2],0.952 (inactive)
same,z-score,[3],1.18 (inactive)
same,z-score,[4],2.28 (inactive)
same,composite z-score,[5],2.9
same,z-score,[6],-1.48 (inactive)
same,composite z-score,[7],1.09
same,composite z-score,[8],1.34
same,composite z-score,[9],1.02
same,composite z-score,[10],0.98
same,composite z-score,[11],0.732
same,composite z-score,[12],1.53
same,composite z-score,[13],1.09
same,z-score,[14],0.233 (inactive)
same,composite z-score,[15],0.431
same,composite z-score,[16],1.29
same,composite z-score,[17],0.566
same,composite z-score,[18],1.19
same,composite z-score,[19],-0.193
same,composite z-score,[20],0.709
